Values joined by “and” are separate entries in the source; they are usually repeats but may differ in a detail not shown here. Equal values may be shown once. Records with an inconclusive call do not appear. Active and inactive are the calls of the source. The call rests on the fitted dose curve; in most records, active means well fitted cell-killing curve with a large enough effect; inconclusive means small, poorly fitted or top-dose-only effect, or effect the other way; inactive means no such curve, though single readings can be large or run the other way.
Potency means the concentration at half of the fitted maximal effect.

A short description of the first experiment: Viability qHTS for spleen associated tyrosine kinase inhibitor (SYKi) naive MV4-11 cells (AID 1963823). Further: nearly all actives have a fitted effect of over 40% in size. The conditions noted are these: MV4-11 AML viability, CellTiter-Glo luminescence, 72 h; series mostly up to 45 µM. In short, it runs like this: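 Compounds were dispensed acoustically onto plates, MV4-11 cells (SYKi-naive) added at 500 per well, and plates incubated 72 hr at 37 C. CellTiter-Glo was added and luminescence measured after 10 min.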
A general note: In qHTS, concentration-response curves come from the screen itself.
With `CC(C)(C)c1[nH]cnc1/C=c1\[nH]c(=O)/c(=C/c2ccccc2)[nH]c1=O`, the Potency was 0.0833 µM (active). As to `CC(=O)OCC[N+](C)(C)C`, the Potency result was “inactive”.

For the molecule `C[C@@H]1CCNC(=O)c2cc3ccc(C(=O)Nc4nc5ccccc5n4CCCN(C)C)cc3n21`, the Potency was 0.662 µM (active).

Turning to `Cc1cc(CS(=O)(=O)c2ccccc2)cc(OCc2ccc(CN3CCC[C@@H]3CO)cc2)c1`, the Potency is 16.6 µM (active). Same read-out and setting: the figure for `Cc1ccc(-n2nc(C(C)(C)C)cc2NC(=O)NCc2cc(F)ccc2Oc2ccc3c(cnn3CCO)c2)cc1` is 9.34 µM (active). As for `Cc1c(-c2cnccn2)ssc1=S`, the Potency is 4.17 µM (active).

Take `COc1c2occc2c(OC)c2c(=O)cc(C)oc12`: the Potency entry was “inactive”.

The nature of a further experiment: Viability qHTS for spleen associated tyrosine kinase inhibitor (SYKi) drug resistant MV4-11 cells (AID 1963824). Further: nearly all actives have a fitted effect of over 35% in size. The conditions noted are these: SYKi-resistant MV4-11 viability, CellTiter-Glo, 72 h; series mostly up to 45 µM. In short, it runs like this: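 CellTiter-Glo luminescence, read 10 min after reagent addition, reports viability after a 72 hr compound exposure. Cells are an MV4-11 line made resistant to SYK inhibition, seeded at 500 per well onto compound-containing plates.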
Regarding `COc1cc(C(=O)NC(N)=Nc2ccc(C)c(NC(=O)c3ccc(-c4ccccc4)cc3)c2)cc(OC)c1OC`, the Potency was 8.33 µM (active). On the same count and under the same terms, the figure for `COc1cc(N2CCN(C(C)=O)CC2)ccc1Nc1ncc(Cl)c(Nc2ccc(N3CCN(C(C)=O)CC3)cc2OC)n1` is 366 nM (active) and 1.05 µM (active).

With `CCCCC/C(C=O)=C\c1ccccc1`, the Potency result was “inactive”.

`O=c1sn(-c2cccc3ccccc23)c(=O)n1Cc1ccccc1`: the Potency was 11.6 µM (active) and 8.33 µM (active). On to `Nc1nccc2c1ncn2[C@@H]1C=C(CO)[C@@H](O)[C@H]1O`, for which the Potency was 0.209 µM (active).

For `CCC(=O)O[C@H]1[C@H](O[C@@H]2[C@@H](C)[C@H](O[C@H]3C[C@@](C)(OC)[C@@H](O)[C@H](C)O3)[C@@H](C)C(=O)O[C@H](CC)[C@@](C)(O)[C@H](O)[C@@H](C)C(=O)[C@H](C)C[C@@]2(C)O)O[C@H](C)C[C@@H]1N(C)C`, the Potency entry was “inactive”.

With `Cc1nc(NC(=O)N2CCC[C@H]2C(N)=O)sc1-c1csc(C(C)(C)C)n1`, the Potency was 7.42 µM (active). For the molecule `Nc1ccc(C(=O)O)c(O)c1`, the Potency result is “inactive”.

For the molecule `NC(=NCCCCCCN=C(N)/N=C(\N)Nc1ccc(Cl)cc1)/N=C(\N)Nc1ccc(Cl)cc1`, the Potency was 2.99 µM (active) and 1.64 µM (active). Still for that read-out and setting: for `CC(=O)O[C@]1(C(C)=O)CC[C@H]2[C@@H]3C=C(C)C4=CC(=O)CC[C@]4(C)[C@H]3CC[C@@]21C` the value was 14.8 µM (active); for `OC[C@H]1O[C@@H](S[C@@H]2O[C@H](CO)[C@H](O)[C@H](n3cc(-c4cccc(F)c4)nn3)[C@H]2O)[C@H](O)[C@@H](n2cc(-c3cccc(F)c3)nn2)[C@H]1O`, “inactive”; for `O=S(=O)(O)c1ccc2nc(-c3ccccc3)[nH]c2c1`, “inactive”. Regarding `COc1ccc(/C=C\c2cc(OC)c(OC)c(OC)c2)cc1O`, the Potency was 0.0047 µM (active).

With `CCCNC(=O)[C@H]1O[C@@H]1C(=O)N[C@H](C(=O)N1CCC[C@H]1C(=O)OC)C(C)CC` (some centres not stated), the Potency was 0.934 µM (active). On to `CCc1cc(/C(C)=N/OCc2ccc(C3CCCCC3)c(C(F)(F)F)c2)ccc1CN1CC(C(=O)O)C1`, for which the Potency was 14.8 µM (active). On to `COc1cc2ncnc(Nc3ccc(O)c(Br)c3)c2cc1OC`, for which the Potency is 1.64 µM (active) and 1.66 µM (active). Turning to `CCC(=O)O[C@]1(C(=O)CCl)[C@@H](C)C[C@H]2[C@@H]3CCC4=CC(=O)C=C[C@]4(C)[C@@]3(F)[C@@H](O)C[C@@]21C`, the Potency is 15 µM (active) and 14.8 µM (active).

On to `CCCCCCCC/C=C\CCCCCCCC(=O)NCc1ccc(O)c(OC)c1`, for which the Potency is 0.668 µM (active). On the same count and under the same terms, the figure for `C[C@@H](Oc1cc(C(=O)Nc2ccc(C(=O)N3CCN(C)CC3)cc2)nnc1N)c1c(Cl)ccc(F)c1Cl` is 2.63 µM (active). For the molecule `CC(=O)/C=C/C=C1/C2CCC(C2)C1(C)C` (configuration not stated), the Potency entry is “inactive”.

For `CCC1=C[C@@H]2CN(C1)Cc1c([nH]c3ccccc13)[C@@](C(=O)OC)(c1cc3c(cc1OC)N(C)[C@H]1[C@@](O)(C(=O)OC)[C@H](OC(C)=O)[C@]4(CC)C=CCN5CC[C@]31[C@@H]54)C2`, the Potency was 7.5 nM (active) and 64.5 nM (active). For the molecule `CCOC(=O)c1ccnc(CNCC(=O)N(CC)CCN(C)C)c1`, the Potency entry was “inactive”.

For the molecule `NNc1nnc(NN)c2ccccc12`, the Potency entry is “inactive”. The same measure, in the same setting: the entry for `CCN(CC)CCOC(=O)C1(C2CCCCC2)CCCCC1` is “inactive”; for `CCCOc1ccc2c(c1)CC[C@@H]1[C@@H]2CC[C@]2(C)C(OC)CC[C@@H]12` (some centres not stated) it is “inactive”; for `CCCCCOc1ccccc1/C(=C\SC)n1ccnc1` it is 18.8 µM (active). Turning to `CNS(=O)(=O)c1ccc2c(c1)/C(=C/c1[nH]c3c(c1CCCN1CCN(C)CC1)CCCC3)C(=O)N2`, the Potency was 0.332 µM (active). On to `CC[C@@]1(O)C(=O)OCc2c1cc1n(c2=O)Cc2c-1nc1ccccc1c2CCNC(C)C`, for which the Potency is 0.0059 µM (active). Take `O=C(/C=C/c1ccc(Cl)cc1)N1CCC2(CC1)CN(Cc1ccc(Cl)c(Cl)c1)C(=O)O2`: the Potency was 11.8 µM (active).

Take `COc1ccc(Cl)c(Nc2ncnc3cc(OCC4CCN(C)CC4)c(OC)cc23)c1`: the Potency was 5.17 µM (active). Take `CN(C)CCCOC1(Cc2ccccc2)CCCCCC1`: the Potency entry was “inactive”. In the case of `CC1=C(c2ccc(O)cc2)[C@H](c2ccc(OCCN3CCCCC3)cc2)Oc2cc(O)ccc21`, the Potency was 8.33 µM (active). On to `Cc1[nH]c(/C=C2\C(=O)Nc3ccc(F)cc32)c(C)c1C(=O)NC[C@H](O)CN1CCOCC1`, for which the Potency is 23.1 nM (active) and 46.8 nM (active). Regarding `CC(C)(C)c1[nH]cnc1/C=c1\[nH]c(=O)/c(=C/c2ccccc2)[nH]c1=O`, the Potency was 0.0934 µM (active). For `CC(=O)OCC[N+](C)(C)C`, the Potency result was “inactive”. Regarding `C[C@@H]1CCNC(=O)c2cc3ccc(C(=O)Nc4nc5ccccc5n4CCCN(C)C)cc3n21`, the Potency was 0.82 µM (active). As for `Cc1cc(CS(=O)(=O)c2ccccc2)cc(OCc2ccc(CN3CCC[C@@H]3CO)cc2)c1`, the Potency was 16.6 µM (active).

On to `Cc1ccc(-n2nc(C(C)(C)C)cc2NC(=O)NCc2cc(F)ccc2Oc2ccc3c(cnn3CCO)c2)cc1`, for which the Potency was 10.3 µM (active). Regarding `Cc1c(-c2cnccn2)ssc1=S`, the Potency was 4.68 µM (active). With `COc1c2occc2c(OC)c2c(=O)cc(C)oc12`, the Potency entry was “inactive”.

The record behind these values is PubChem BioAssay (NCATS).
